Screening results from PubChem BioAssay.
Mtb hypoxia rep: inhibitors of hypoxia-regulated fluorescent reporter in Mycobacterium tuberculosis; 0.1% of 300,000 active; AID 1159583; fluorescence inhibition, % (test concentration not listed); M. tuberculosis hypoxia-regulated fluorescent reporter, fluorescence; in the data active = fluorescence inhibition mostly above about 23%, no sharp cut-off; inactive = mostly below about 17%
ugtP null kill: growth inhibition of S. aureus ugtP deletion strain; S. aureus RN4220 ugtP deletion, OD600 growth, 16 h; growth inhibition, % (concentration not given with the values); 0.54% of 330,000 active; AID 1259309; in the data active = growth inhibition above about 68%;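 note: plate controls were untreated wells for no effect and antibiotic for full effect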
TcdB inh: blocks C. difficile toxin B glycohydrolase activity; P18177; TcdB glycohydrolase enzymatic assay, plate reader; inhibition, % at 9.99 µM; 0.24% of 350,000 active; in the data active = inhibition above about 10%
Yp Topo-I inh: Y. pestis Topo-I inhibition via cleavage products. activity, % at 10 µM. Y. pestis Topo-I cleavage product accumulation, plate reader. 0.064% of 360,000 active; in the data active = activity above about 50%, passing the limit was not always enough
Mtb BioA inh: BioA (M. tuberculosis) enzyme inhibition; inhibition, % at 9.99 µM; AID 602481; 0.096% of 360,000 active; purified M. tuberculosis BioA enzyme, plate reader; in the data active = inhibition above about 40%
Sa RN4220 lethal: kills Staphylococcus aureus RN4220; S. aureus RN4220 growth, OD600, 16 h; inhibition, % (no concentration beside the values); 0.33% of 330,000 active; in the data active = inhibition above about 85%;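 note: plate controls were untreated cells for no effect and reference antibiotic for full effect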
* = called active by the depositor. Hits are enriched below; roughly 0.75% of the tested compounds scored in any of these assays.

For COc1ccc(C2CC(c3ccc(Cl)cc3)=NN2c2ccc(S(N)(=O)=O)cc2)cc1 (centres undefined) the results were Mtb hypoxia rep 1, ugtP null kill 40, TcdB inh 2, Yp Topo-I inh 30, Mtb BioA inh -1 and Sa RN4220 lethal 94*.
For CC(C)(C)C1COC(=O)C(NC(=O)OCC2c3ccccc3-c3ccccc32)CC=CCC(CC(=O)N(CCO)Cc2ccccc2)C(=O)N1 (centres undefined) the results were Mtb hypoxia rep 2, ugtP null kill -2 and Sa RN4220 lethal 2.
Cc1cc2c(c(=O)n1Cc1cccnc1)C(Cc1ccccc1)C(C#N)=C(N)O2 (centres undefined) was read as Mtb hypoxia rep 9, ugtP null kill -4, Yp Topo-I inh -5 and Sa RN4220 lethal -12.
CCOc1ccc(N2C(=O)NC(=O)C(=Cc3ccc(N4CCCCC4)o3)C2=O)cc1 was read as Mtb hypoxia rep 40*, ugtP null kill 2 and Sa RN4220 lethal 3.
Cn1cc(C(=O)C(=O)N2CCCc3ccccc32)c2ccccc21 was read as Mtb hypoxia rep 8, ugtP null kill 2, TcdB inh 3, Yp Topo-I inh -8, Mtb BioA inh -1 and Sa RN4220 lethal 3.
For COc1cccc(-c2cc(NC=O)c3ncc(-c4cccc(C(=O)N(C)C)c4)n3c2)c1 the results were TcdB inh -1, Yp Topo-I inh 19 and Mtb BioA inh 16.
Screening CCCCCCn1c(=O)c(C(=O)NN=Cc2cccc(F)c2)c(O)c2ccccc21 returned Mtb hypoxia rep -6, ugtP null kill 100* and Sa RN4220 lethal 60.
`O=C1C=C(c2ccc(Cl)c(C(F)(F)F)c2)CC(c2ccc3c(c2)OCO3)C1` (centres undefined) gave Mtb hypoxia rep 3, ugtP null kill 50 and Sa RN4220 lethal -5.
Cc1ccc(-c2cc(C(=O)OC3CCOC3=O)c3ccccc3n2)c(C)c1 (centres undefined) was read as Mtb hypoxia rep 13, ugtP null kill 7, TcdB inh 18*, Yp Topo-I inh 25, Mtb BioA inh 0 and Sa RN4220 lethal 18.
Cc1nc(P(=O)(c2ccccc2)c2ccccc2)c(N2CCOCC2)o1 was read as Mtb hypoxia rep -3, ugtP null kill 4, Yp Topo-I inh 1, Mtb BioA inh 0 and Sa RN4220 lethal 0.
Screening CCOc1ccccc1C=NNc1nc2ccccc2o1 returned Mtb hypoxia rep 2, ugtP null kill 7 and Sa RN4220 lethal -2.
Screening COc1ccc(/C=C/C(=O)Nc2ccc(OC)nc2)cc1 returned Mtb hypoxia rep -1, ugtP null kill 14, TcdB inh 2, Yp Topo-I inh -12, Mtb BioA inh -5 and Sa RN4220 lethal 3.
`COc1ccc(-c2cc(C(=O)NN=Cc3cc(OC)c(OC)cc3OC)c3ccccc3n2)cc1` gave Mtb hypoxia rep 17, ugtP null kill 6 and Sa RN4220 lethal 6.
`CON=C(C(=O)NC1C(=O)N2C(C(=O)O)=C(CSc3nc(=O)c(=O)[nH]n3C)CSC12)c1csc(N)n1` (centres undefined) gave TcdB inh 0, Yp Topo-I inh -1 and Mtb BioA inh -2.
`CCC(C)NC(=O)CCC(=O)OC1O[C@H]2OC3(C)CC[C@H]4[C@H](C)CCC(C1C)C24OO3` (some centres undefined) gave Mtb hypoxia rep 74*, ugtP null kill -2, TcdB inh 0, Yp Topo-I inh 5, Mtb BioA inh 1 and Sa RN4220 lethal 4.
`Cc1cccc(C)c1NC(=O)C1CCCN1S(=O)(=O)c1ccc(-c2ccc(=O)[nH]n2)s1` (centres undefined) gave Mtb hypoxia rep -10, ugtP null kill 99*, TcdB inh 1, Yp Topo-I inh -2, Mtb BioA inh -6 and Sa RN4220 lethal 98*.
For CN1CCN(NC(=O)Nc2cc(Cl)cc(Cl)c2)CC1 the results were Mtb hypoxia rep 4, ugtP null kill 97*, TcdB inh 2, Yp Topo-I inh -6, Mtb BioA inh -1 and Sa RN4220 lethal 100*.
Screening Nc1ccc2c(c1)C(=O)C(=O)c1ccccc1-2 returned ugtP null kill 98*, Yp Topo-I inh -24 and Sa RN4220 lethal 98*.
`C#CCOCCOCCOCCNc1nc(N2CCN(C(=O)C(Cc3cc4ccccc4[nH]3)n3cc(C(N)C(C)CC)nn3)CC2)nc(N2CCN(C(=O)C(C(C)CC)n3cc(C(N)CO)nn3)CC2)n1` (centres undefined) gave Mtb hypoxia rep 0, ugtP null kill 0 and Sa RN4220 lethal -3.
For O=C(Nc1nc(-c2ccc(Cl)s2)cs1)c1ccccc1 the results were ugtP null kill 94*, Yp Topo-I inh -6, Mtb BioA inh -1 and Sa RN4220 lethal 6.
`FCCCOc1ccc(C=NOCc2ccc(Cl)cc2)cc1` gave ugtP null kill 85* and Sa RN4220 lethal -3.
For CC1(C)OC2C(CO)OC(n3cnc4c(=O)[nH]cnc43)C2O1 (centres undefined) the results were Mtb hypoxia rep -2, ugtP null kill -2 and Sa RN4220 lethal 1.
`Cc1nnc(SCC(=O)c2ccc([N+](=O)[O-])cc2)s1` gave Mtb hypoxia rep 21, ugtP null kill -2, TcdB inh 2, Yp Topo-I inh -11 and Sa RN4220 lethal 3.
CN(C)CCNc1cccc2sc3ccc(O)cc3c(=O)c12 was read as TcdB inh 39*.
O=c1cc(-c2ccc(O)cc2)oc2c(C3OC(CO)C(O)C(O)C3O)c(O)cc(O)c12 (centres undefined) was read as Mtb hypoxia rep 2, ugtP null kill -3 and Sa RN4220 lethal 5.
`CCC(=Cc1ccccc1)c1cccc2[nH]c3c(OC)cccc3c12` gave Mtb hypoxia rep 6, ugtP null kill 97* and Sa RN4220 lethal 39.
Screening CC(C)Cc1cc(C(=O)N2CCCC(CO)(Cc3ccc(F)cc3)C2)no1 (centres undefined) returned Mtb hypoxia rep -3, ugtP null kill -1, TcdB inh 11*, Yp Topo-I inh 20 and Sa RN4220 lethal 2.
For C=CCON=CC1=C(O)C(C(=O)OC)C(C)(C)CC1=O (centres undefined) the results were Mtb hypoxia rep 3, ugtP null kill 8 and Sa RN4220 lethal 5.
For O=[N+]([O-])c1ccc(/C=C/c2ccc3cccc(O)c3n2)cc1 the results were Mtb hypoxia rep -22, ugtP null kill -10, TcdB inh -1, Yp Topo-I inh -2, Mtb BioA inh -5 and Sa RN4220 lethal 6.
CCn1cc(C(=O)O)c(=O)c2cc(F)c(N3CCN(S(=O)(=O)c4ccc5c(c4)OCCO5)CC3)cc21 was read as Mtb hypoxia rep 23, ugtP null kill 100*, TcdB inh 5, Yp Topo-I inh -2 and Sa RN4220 lethal 100*.
Cc1cccc(-c2nsc(SCC(=O)Nc3cc(C)on3)n2)c1 was read as Mtb hypoxia rep 15, ugtP null kill 1, Yp Topo-I inh 13, Mtb BioA inh 0 and Sa RN4220 lethal 0.
For NC(N)=N/N=C/c1ccc(OCc2ccc(Cl)cc2)cc1 the results were Yp Topo-I inh 5.
`CCN1C(=O)CSC1=NS(=O)(=O)c1ccccc1` gave Mtb hypoxia rep -1, ugtP null kill 5 and Sa RN4220 lethal 5.
